Most compounds without a hit are left out; they make up all but 19% or so of the library.
TDP1 cell CPT: growth inhibition of DT40 Tdp1-/-;hTDP1 cells with camptothecin (screen for TDP1 inhibitors); chicken DT40 Tdp1-/-;hTDP1 cells + 20 nM CPT, ATP luminescence, 48 h; Potency, µM (highest dose often 46.2 µM), for inactives: at the highest dose activity change, negative = growth inhibition, usual class: inhibitors; 420,000 compounds, 12% hits; also: potency is read from the fitted curve at half-maximal effect; nearly all actives have a fitted effect of over 55% in size
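Cell growth measured by CellTiter-Glo luminescence after a minimum 48 h, 37 C compound exposure with 20 nM CPT in Tdp1-knockout DT40 cells stably expressing hTDP1, seeded 400/well; qHTS titration format.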
HT1080NT lethal: kills 2HG-producing HT-1080-NT fibrosarcoma cells; HT-1080-NT fibrosarcoma viability, CellTiter-Glo ATP luminescence, 48 h; Potency, µM (series often up to 46.1 µM), without a hit: at the top dose activity, negative = less viability, usual class: cytotoxic; 360,000 compounds, 1.6% hits;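 also: NT is the 2HG producing partner of a matched IDH1 knockdown line; potency is read from the fitted curve at half-maximal effect; 0% = DMSO-treated cells and -100% = media-only wells without cells; nearly all actives have a fitted effect of over 55% in size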
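HT-1080-NT fibrosarcoma cells (2HG-overproducing), 750 cells/well in RPMI with 5% FBS, dosed after 2 h and incubated 48 h at 37C. CellTiter-Glo luminescence normalized to DMSO and no-cell wells; concentration-response curves fitted and classed.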
HT1080 IDH1KD tx: kills HT-1080 cells with IDH1 knockdown; AID 686971; 360,000 compounds, 2% hits; Potency, µM (titrated, usually from 46.1 µM), inactives show top-dose activity, negative = toxicity, usual class: cytotoxic; HT-1080 IDH1 knockdown viability, ATP luminescence, 48 h;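 also: potency is read from the fitted curve at half-maximal effect; 0% = DMSO wells and -100% = cell-free medium wells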
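Viability of IDH1-knockdown HT-1080 fibrosarcoma cells was assessed by CellTiter-Glo after 48 h at 37 °C with titrated compound; concentration-effect curves were classified by fit quality and response size.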
IL-1B inflam inh: inflammasome signaling inhibition, IL-1 beta readout; THP-1 LPS/ATP IL-1B secretion, AlphaLISA, 16 h; hits give low values; activity change, % at 57.5 µM; 360,000 compounds, 4.7% hits; in the data active = activity change below about -50%; inconclusive = mostly about -30% to -49%
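THP-1 cells pretreated 1 hr with compounds (up to 57.5 uM final), then stimulated with LPS (250 ng/mL final) plus ATP (1.25 mM final); secreted IL-1B measured by AlphaLISA after 16 hr, decreased signal indicating inhibition.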
DT40 TDP1 no CPT: qHTS for Inhibitors of human tyrosyl-DNA phosphodiesterase 1 (TDP1): qHTS in cells in absence of CPT | 420,000 compounds, 15% hits | Potency, µM (doses to about 46.2 µM), inactives show top-dose activity change, negative = growth inhibition, usual class: inhibitors | DT40 Tdp1-/- hTDP1 cells, no CPT, ATP luminescence, 48 h; also: potency is read from the fitted curve at half-maximal effect; nearly all actives have a fitted effect of over 55% in size
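A cellular qHTS used chicken DT40 cells lacking endogenous Tdp1 but carrying stably transfected human TDP1. Compounds were applied without camptothecin, and cell growth kinetics were judged by ATP-dependent luminescence after ≥48 hr.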
Active calls of the source: *. Unless noted, calls follow the shape of the dose curve; as a rule, active = well fitted curve in the direction sought with a large enough effect; inconclusive = small, poorly fitted or top-dose-only effect, or another doubt; inactive = no such curve, though single readings can be large; an effect the other way counts as inactive or inconclusive. Unless noted, % is scaled to controls: 0 for no effect and ±100 for the full control effect.

Results for COc1ccc(C(=O)c2sc(Nc3cccc(OC)c3)c(C(=O)Nc3cccc(C)c3C)c2N)cc1 ?
TDP1 cell CPT: 18.4µM*; HT1080NT lethal: inconclusive; HT1080 IDH1KD tx: inconclusive; IL-1B inflam inh: 68.2; DT40 TDP1 no CPT: 10.3µM*

Results for CCc1cccc(C)c1NC(=O)C1CC=CCC1C(=O)O (stereo not drawn) ?
TDP1 cell CPT: inconclusive; HT1080NT lethal: 9.3%; HT1080 IDH1KD tx: -3.6%; IL-1B inflam inh: -0.4; DT40 TDP1 no CPT: 20.6µM*

Results for COc1ccccc1CNC(=O)CSc1n[nH]c(N)n1 ?
TDP1 cell CPT: 10.2%; HT1080NT lethal: 7.1%; HT1080 IDH1KD tx: 2.4%; IL-1B inflam inh: 4.5; DT40 TDP1 no CPT: -1.2%

Results for Nn1c(SCC(=O)Nc2ccc3c(c2)OCCO3)nnc(CCC(=O)O)c1=O ?
TDP1 cell CPT: 20.6µM*; HT1080NT lethal: 6.5%; HT1080 IDH1KD tx: 7.6%; IL-1B inflam inh: -4.3; DT40 TDP1 no CPT: inconclusive

How did CC12CC3(C)CC(C)(C1)CC(C(=O)NC1=NCCS1)(C2)C3 do in these assays?
TDP1 cell CPT: 23.1µM*; HT1080NT lethal: -2.5%; HT1080 IDH1KD tx: 2.9%; IL-1B inflam inh: 22.7; DT40 TDP1 no CPT: inconclusive

Results for Cc1ccc(NC(=O)c2ccc(N(Cc3ccccc3)S(C)(=O)=O)cc2)cc1 ?
TDP1 cell CPT: inconclusive; DT40 TDP1 no CPT: 11.6µM*

Results for O=C(Nc1cccn(Cc2c(Cl)cccc2Cl)c1=O)c1c(Cl)cccc1Cl ?
TDP1 cell CPT: inconclusive; HT1080NT lethal: -8.3%; HT1080 IDH1KD tx: -9.1%; IL-1B inflam inh: inconclusive; DT40 TDP1 no CPT: inconclusive

How did CCOC(=O)c1cc(-c2ccccc2)n(CC(=O)NCc2ccccc2OC)c1C do in these assays?
TDP1 cell CPT: 16.4µM*; DT40 TDP1 no CPT: 16.4µM*

What do the screens show for `COc1ccc(-c2nc3cc(F)ccc3cc2CN(C(=O)c2ccc3c(c2)OCO3)C2CC2)cc1`?
TDP1 cell CPT: 16.9%; DT40 TDP1 no CPT: -11.5%

What do the screens show for `O=C(C1CCCN(S(=O)(=O)c2cc(Cl)ccc2Cl)C1)N1CCCC1` (stereo not drawn)?
TDP1 cell CPT: inconclusive; HT1080NT lethal: -6.8%; HT1080 IDH1KD tx: 3.1%; IL-1B inflam inh: 0.0; DT40 TDP1 no CPT: -29.9%

How did O=C(O)c1ccc(N/N=C/c2ccncc2)cc1 do in these assays?
TDP1 cell CPT: -2.4%; HT1080NT lethal: 0.8%; HT1080 IDH1KD tx: -6.3%; IL-1B inflam inh: 6.8; DT40 TDP1 no CPT: 13.1%

What do the screens show for `O=C(Nc1nccs1)c1cc(-c2ccncc2)nc2ccccc12`?
TDP1 cell CPT: -25.0%; HT1080NT lethal: 2.3%; HT1080 IDH1KD tx: -18.1%; IL-1B inflam inh: 18.4; DT40 TDP1 no CPT: inconclusive

How did O=C(O)c1cc(-c2ccc(/C=N/NC(=S)Nc3ccccc3)o2)ccc1Cl do in these assays?
TDP1 cell CPT: -5.1%; HT1080NT lethal: 4.1%; HT1080 IDH1KD tx: 0.7%; IL-1B inflam inh: 30.0; DT40 TDP1 no CPT: -18.0%

What do the screens show for `O=C1Cc2c([nH]c3ccc([N+](=O)[O-])cc23)-c2ccccc2N1`?
TDP1 cell CPT: 1.84µM*; HT1080NT lethal: -9.6%; HT1080 IDH1KD tx: 2.06µM*; IL-1B inflam inh: -98.5*; DT40 TDP1 no CPT: 1.84µM*

Results for O=C(NCC1CCCN(C(=O)Cc2ccccc2Cl)C1)c1ccc(F)cc1 (stereo not drawn) ?
TDP1 cell CPT: -20.3%; HT1080NT lethal: -2.7%; HT1080 IDH1KD tx: -2.9%; IL-1B inflam inh: 13.5; DT40 TDP1 no CPT: 14.8%

What do the screens show for `CCC(C)(C)OC(=O)N[C@@H](Cc1c[nH]c2ccccc12)C(=O)N[C@@H](CCSC)C(=O)N[C@@H](CC(=O)O)C(=O)N[C@@H](Cc1ccccc1)C(N)=O`?
TDP1 cell CPT: -5.7%; DT40 TDP1 no CPT: -22.7%

How did CCCCCc1c(C)nc(Nc2nc(C)c3cc(OC)ccc3n2)[nH]c1=O do in these assays?
TDP1 cell CPT: 13µM*; HT1080NT lethal: inconclusive; HT1080 IDH1KD tx: 15.2%; IL-1B inflam inh: -22.2; DT40 TDP1 no CPT: 16.4µM*

Results for O=C(COc1ccc(Cl)cc1)Nc1ccc(C(=O)NCc2cccnc2)cc1 ?
TDP1 cell CPT: 11.6µM*; HT1080NT lethal: inconclusive; HT1080 IDH1KD tx: inconclusive; IL-1B inflam inh: 0.0; DT40 TDP1 no CPT: 9.2µM*

Results for Cc1cc(Nc2ccccc2)c2c([N+](=O)[O-])cc(C)c(C)c2n1 ?
TDP1 cell CPT: 9.2µM*; HT1080NT lethal: -15.2%; HT1080 IDH1KD tx: -15.0%; IL-1B inflam inh: -4.4; DT40 TDP1 no CPT: 23.1µM*

How did O=C(CCc1ccccc1)NCCc1csc(-c2cccc(F)c2)n1 do in these assays?
TDP1 cell CPT: inconclusive; DT40 TDP1 no CPT: 18.4µM*

What do the screens show for `CCOC(=O)/C=c1\s/c(=C\c2ccc(C(=O)OC)cc2)c(=O)n1CC(=O)Nc1ccccc1`?
TDP1 cell CPT: 16.4µM*; HT1080NT lethal: 20.6%; HT1080 IDH1KD tx: 14.5%; IL-1B inflam inh: 3.2; DT40 TDP1 no CPT: inconclusive

What do the screens show for `Cc1cc(C(=O)NCc2ccccc2Br)no1`?
TDP1 cell CPT: inconclusive; HT1080NT lethal: 11.2%; HT1080 IDH1KD tx: 10.3%; IL-1B inflam inh: -11.8; DT40 TDP1 no CPT: -23.2%

What do the screens show for `CC(C)NC(=O)C1CCCN(S(=O)(=O)c2cccc3nonc23)C1` (stereo not drawn)?
TDP1 cell CPT: -7.0%; HT1080NT lethal: 5.8%; HT1080 IDH1KD tx: 2.3%; IL-1B inflam inh: 6.9; DT40 TDP1 no CPT: -1.8%

Results for CCc1c(C)c(C#N)c2nc3ccccc3n2c1NCc1ccco1 ?
TDP1 cell CPT: 23.1µM*; HT1080NT lethal: -12.2%; HT1080 IDH1KD tx: -10.4%; IL-1B inflam inh: 34.3; DT40 TDP1 no CPT: inconclusive

What do the screens show for `CCn1cc(C(=O)N[C@@H](C)C(=O)NCCCO)c(=O)c2cc3c(cc21)OCO3`?
TDP1 cell CPT: -4.0%; HT1080NT lethal: -1.2%; HT1080 IDH1KD tx: 0.0%; IL-1B inflam inh: 8.7; DT40 TDP1 no CPT: -15.4%

Results for CCN(CC)CC(=O)Nc1sc2c(c1C(=O)c1ccccc1OC)CCC2 ?
TDP1 cell CPT: 16.4µM*; HT1080NT lethal: inconclusive; HT1080 IDH1KD tx: inconclusive; IL-1B inflam inh: -53.4*; DT40 TDP1 no CPT: 14.6µM*

What do the screens show for `NS(=O)(=O)c1ccc(NC(=O)CSc2nc3ccccc3n2-c2ccccc2)cc1`?
TDP1 cell CPT: inconclusive; HT1080NT lethal: inconclusive; HT1080 IDH1KD tx: -18.2%; IL-1B inflam inh: -9.6; DT40 TDP1 no CPT: inconclusive

How did O=C(NC(c1ccc(Cl)cc1)c1ccccn1)C1CCN(CCOc2ccc(Cl)cc2Cl)CC1 (stereo not drawn) do in these assays?
TDP1 cell CPT: inconclusive; HT1080NT lethal: inconclusive; HT1080 IDH1KD tx: inconclusive; IL-1B inflam inh: -7.1; DT40 TDP1 no CPT: 18.4µM*

Results for CCN(CC(=O)NCc1ccc(F)cc1)C(=O)C(C)Oc1cccc(Cl)c1 (stereo not drawn) ?
TDP1 cell CPT: inconclusive; HT1080NT lethal: 2.9%; HT1080 IDH1KD tx: -0.5%; IL-1B inflam inh: -19.8; DT40 TDP1 no CPT: -8.7%
